Data reported in PubChem BioAssay.

What follows are compounds tested on R275C/beta2Delta (assay: BK channel mutant inhibitors and activators – cell-based, U2OS BacMam, thallium flux, beta subunits, selectivity assay, profiling panel (AID 1259406;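 also: initial slope of Thallos dye fluorescence rise after thallium is added; log ratio against the mean of 0.3% DMSO vehicle wells on the same plate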)). Details: U2OS BacMam BK variants, at 30 µM;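 active = thallium flux through the channel raised or lowered by more than 3 SD from vehicle-only wells, actives on both sides; inactive = the rest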.

Log fold change Tl+ flux, inactive:
COC(=O)c1ccc(C=Cc2cccc(Cl)c2)s1 -0.00722
COc1ccc(C(=O)NNC(=O)c2c(OC)cc(C(F)(F)F)cc2C(F)(F)F)cc1 0.00715
Cn1c(SCCS(=O)(=O)c2ccc(OC(F)(F)F)cc2)nnc1C(F)(F)F -0.0306
O=C(O)c1cccc(CSc2cccs2)c1 0.018
Cc1onc(-c2c(Cl)cccc2Cl)c1C1=NCCO1 -0.0377
CCOC(=O)c1cc(CC)sc1NC(=O)C(Cl)(Cl)Cl 0.0214
Cc1nn(-c2ccccc2)nc1C(=O)NNC(=O)CSCc1cccc2ccccc12 -0.0226
Cc1oc(S(=O)(=O)N2CCOCC2)cc1C(=O)Nc1ccc(F)cc1 0.00085
Cc1ccc(S(=O)(=O)NC(=O)Nc2nc(-c3ccc(C)c(Cl)c3)c(C)s2)cc1 0.0622
CCCn1c(=O)c(Br)cn(-c2ccccc2C)c1=O -0.00562
CCOC(=O)Cn1c(-c2c(Cl)cccc2Cl)noc1=O 0.0184
Cc1nn(C)c(NCc2cccs2)c1[N+](=O)[O-] 0.028
Nc1ccc(Cl)cc1-c1nc2ccccc2[nH]1 -0.0678
COC(=O)CC1(C(=O)OC)Oc2ccc(Br)cc2C(=O)N1c1cccc(Cl)c1Cl (stereo unspecified) 0.0176
Cc1c(C(=O)Nc2ccc(N3CCOCC3)c(Cl)c2)cnn1-c1ccc(F)cc1 -0.0229
CC(=O)OCC(OC(C)=O)C(OC(C)=O)C(OC(C)=O)C(C#N)OC(C)=O (stereo unspecified) 0.0587
